# The list is not random: actives were taken first. Their share in the collection is about 1.1%.
# AmpC no deterg: qHTS Inhibitors of AmpC Beta-Lactamase (assay without detergent). Potency, µM (top dose mostly 57.1 µM), inactives show at the top dose activity change, negative = inhibition, usual class: inhibitors. P00811. AmpC nitrocefin hydrolysis, absorbance 480 nm, 0.0001% Triton. 0.52% of 330,000 active;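 note: plate controls were no compound for no effect and no enzyme for full effect; nearly all actives have a fitted effect of over 20% in size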
# Target sequence (P00811 whole entry, looked up): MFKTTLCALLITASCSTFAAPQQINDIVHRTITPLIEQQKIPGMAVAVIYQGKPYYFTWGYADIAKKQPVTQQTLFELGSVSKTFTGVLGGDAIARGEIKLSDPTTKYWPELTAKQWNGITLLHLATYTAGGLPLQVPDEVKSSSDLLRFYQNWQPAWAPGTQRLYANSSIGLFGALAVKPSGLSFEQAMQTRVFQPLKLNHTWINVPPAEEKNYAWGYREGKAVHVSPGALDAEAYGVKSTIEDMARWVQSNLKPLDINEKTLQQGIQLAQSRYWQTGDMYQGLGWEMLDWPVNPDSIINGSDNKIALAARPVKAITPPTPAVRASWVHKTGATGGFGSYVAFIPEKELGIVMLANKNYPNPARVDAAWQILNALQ
#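 20 mM phosphate pH 7.0 + 0.01% (detergent screen) or 0.0001% Triton X-100; 5.3 nM AmpC reagent; cpd preinc 15 min RT; nitrocefin (800 uM stock) to start; A480 q20 s × 4 min; Activity was normalised to no-enzyme and no-compound control wells.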
# AmpC detergent: qHTS Inhibitors of AmpC Beta-Lactamase (assay with detergent). P00811. AmpC hydrolysis of nitrocefin, absorbance 480 nm, 0.01% Triton. Potency, µM (doses to about 114 µM), for inactives: top-dose activity change, negative = inhibition, most hits filed as inhibitors. 0.041% of 370,000 active;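 note: 0% = no-compound wells and -100% = no-enzyme wells; nearly all actives have a fitted effect of over 25% in size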
#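 AmpC (5.3 nM in the dispensed reagent) in 20 mM phosphate pH 7.0 with 0.01% (detergent screen) or 0.0001% Triton X-100 was preincubated with compounds for 15 min at room temperature. Nitrocefin was then added from an 800 uM solution, and hydrolysis was followed at 480 nm.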
# AMA1 RON2 block: qHTS for Inhibitors of AMA1-RON; Towards Development of Antimalarial Drug Lead: Primary Screen; AlphaScreen AMA1-biotinylated RON2 peptide binding; Potency, µM (doses to about 58.2 µM), for the others: at the highest dose activity change, negative = inhibition, actives largely listed as inhibitors; 0.2% of 360,000 active;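 note: 0% = vehicle wells and -100% = peptide control; nearly all actives have a fitted effect of over 45% in size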
#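 AMA1 (3D7) with his tag at 25 nM final met compounds first, then biotinylated RON2 peptide at 25 nM; detection used donor plus acceptor beads, 10 µg/mL apiece, read by AlphaScreen after 30 min at room temperature.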
# FBPA Giardia inh: qHTS Assay for Inhibitors of Fructose-1,6-bisphosphate Aldolase from Giardia Lamblia | A8B2U2 | purified Giardia FBPA | Potency, µM (doses to about 59.6 µM), inactives show at the top dose activity, negative = inhibition, hits mostly inhibitors | 0.71% of 290,000 active | AID 2451, 2010; note: nearly all actives have a fitted effect of over 55% in size
#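 Giardia FBPA (40 nM reagent) was preincubated 10 min at RT with compound (up to 57.5 uM final), then substrate plus GAPDH/TPI/NAD/arsenate coupling system with diaphorase/resazurin was added; resorufin fluorescence (525/598 nm) was read after 20 min.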
# * hit, by the source's call; ? = inconclusive; . = no result given; [ ] = dose if it differs, or a comment. Calls come from the whole dose curve; as a rule, active = well fitted curve in the direction sought with a large enough effect; inconclusive = small, poorly fitted or top-dose-only effect, or another doubt; inactive = no such curve, though single readings can be large; an effect the other way counts as inactive or inconclusive. Unless noted, % is set by controls: 0 for no effect and ±100 for the full control effect; potency is the fitted concentration of half-maximal effect.
SMILES,AmpC no deterg,AmpC detergent,AMA1 RON2 block,FBPA Giardia inh
Cc1cc(C)n(C(=O)c2cc([N+](=O)[O-])cc([N+](=O)[O-])c2)n1,-11%,5%,-8%,8%
O=S(=O)(c1ccccc1Cl)N1CCCC1c1nc(-c2ccc(Cl)cc2)no1 (centres undefined),0.32µM*,-3%,13%,-1%
Oc1c(/C=C/C=C/C=Nc2ccccc2)sc(=S)n1Cc1ccccc1,13µM*,-2%,-7%,-21%
Cc1cccc(C)c1NC(=O)C(c1ccncc1)n1c(=O)c(-c2cc3ccccc3[nH]2)nc2ccccc21 (centres undefined),.,.,12%,.
CC1CCCCC1NS(=O)(=O)c1ccc(S(=O)(=O)N2CCN(CCC#N)CC2)cc1 (centres undefined),45µM*,?,18%,-4%
C=CCOC(=O)C1=C(C)NC(SCC(=O)Nc2ccc(C)c(Cl)c2)=C(C#N)C1c1ccco1 (centres undefined),7.9µM*,?,-1%,3%
Cc1cccc(-n2nnc(-c3nc(-c4cccs4)no3)c2N)c1,.,-2%,.,.
CCCCCCN1C[C@H](n2cc(C3CC3)nn2)[C@@H](O)C[C@@H]1c1ccc(OC)cc1,.,.,1%,.
O=[N+]([O-])c1cccc2nc3ccccc3c(NCCCn3ccnc3[N+](=O)[O-])c12,.,.,-5%,.
Cc1cc(NCc2ccc(Cl)cc2)n2cnnc2n1,.,8%,.,.
COC(=O)C1=C(O)/C(=C\c2sccc2C)N=C1C,-6%,5%,-11%,-7%
Oc1ccccc1/C=N/Nc1nn[nH]n1,-2%,-8%,42%,?
Cc1cc(NC(=O)c2ccc3c(c2)OCCO3)cc(-c2nc3ccccc3o2)c1O,.,-3%,.,.
O=[N+]([O-])c1ccc(Nc2ccc3ccccc3c2)nc1,0.32µM*,1%,-5%,-3%
CN(C)S(=O)(=O)c1ccc(C(=O)NCc2ccc3[nH]c4c(c3c2)CCCC4)cc1,28µM*,?,-19%,-3%
O=C(Cc1ccc(S(=O)(=O)N2CCOCC2)s1)NC1CCCCC1,-21%,-20%,-9%[11.6 µM],.
Cc1ccc2c(c1)-c1c(cnn1CC(=O)N(Cc1ccco1)C1CCCCC1)CO2,50µM*,-16%,-21%,3%
CCN1CCN(Cc2cccc(Oc3ccccc3)c2)CC1,12%,4%,-20%,?
CN(C)c1ccc(C=C2C=CC=C2)cc1,.,.,22µM*,.
COc1ccccc1Nc1nc(NCCO)c2ccccc2n1,-14%,-6%,.,8%
Cn1nc(-c2ccccc2)c(/C=N/O)c1Cl,-15%,6%,0%,5%
O=[N+]([O-])c1ccc(Nc2ccc(Cl)cc2)nc1,-1%,-10%,-9%,-4%
COc1ccccc1CNC(c1ccccc1)c1ccccc1,-4%,-4%,19%,?
Cc1ccc(S(=O)(=O)NC(CC(=O)N2CCC3(CC2)OCCO3)c2ccco2)cc1 (centres undefined),19%,-5%,-4%,-1%
O=[N+]([O-])c1cc(Cl)ccc1Nc1ccccc1,-23%,0%,14µM*,-4%
SMILES,AmpC no deterg,AmpC detergent,AMA1 RON2 block,FBPA Giardia inh
CO/N=C(/C)CCC(=O)OC[C@@H]1O[C@H](c2ccccc2)C=C[C@@H]1Oc1ccc(OC)cc1,.,.,.,-1%[12.9 µM]
O=C1c2cccnc2-c2ncccc21,-8%,?,2%,0%
CCCCC(NC(C)=O)c1nc2ccccc2[nH]1 (centres undefined),40µM*,8%,-2%,-20%
NS(=O)(=O)c1cccc(NC(=O)CSc2nc3ccc(Cl)cc3[nH]2)c1,18µM*,?,6%,-27%
N#Cc1nc(-c2ccc(F)cc2)oc1NCCN1CCOCC1,0.63µM*,?,14%,0%
O=C(c1ccc(F)cc1)N1CCN(CCc2ccncc2)CC1,.,26%,.,.
Cc1ccc(NC(=O)CCS(=O)(=O)c2ccccc2)cc1S(=O)(=O)N1CCCCCC1,-18%,?,5%,.
Cc1ccc(S(=O)(=O)NC(CC(=O)NC2CCCC2)c2ccco2)cc1 (centres undefined),0.4µM*,-4%,12%,-1%
CC(C)c1ccc(NC(=O)C(Cc2ccccc2)n2cccc2)cc1 (centres undefined),.,17%,.,.
Cc1ccc(-c2[nH]ncc2/C=N/n2c(COc3ccccc3)nc3ccccc3c2=O)cc1,-9%,-2%,27%,8%
COc1ccc(NC(=O)c2cc(C3CCCCN3C(=O)OCc3ccccc3)on2)c(C)c1 (centres undefined),.,.,-8%,.
COc1ccc(C2=CC(=O)C=CC2=O)cc1,32µM*,?,.,16µM*
COc1ccc2c(c1)C(CC(C)=O)N(c1ccc(-c3cccs3)cc1)C(c1ccsc1)=C2 (centres undefined),.,.,10%,.
COc1cccc(NC(=O)C2CCCN(S(=O)(=O)c3cn(C(C)C)cn3)C2)c1 (centres undefined),.,11%,.,.
Cn1c(=O)c(Oc2cc(Cl)cc(Cl)c2)nc2ccccc21,0.4µM*,2%,14%,-1%
Cc1nc2cc(NC(=O)NCc3ccco3)ccc2o1,0.35µM*,2%,0%,-3%
CCCCN=C1NN=C(c2cc3ccccc3o2)CS1,14µM*,-8%,88%,5%
COc1ccc(Br)c(OC)c1C(=O)NC(=O)Nc1nc(C)cc(C)n1,-9%,1%,3%,20µM*
CN(C)c1cc2c(c(N(C)C)c1)C(=O)c1ccccc1C2=O,24%,0%,18µM*,5%
CC(=O)c1ccc(S(=O)(=O)NCCC(=O)OCC(=O)N(Cc2ccccc2)C(C)(C)C)cc1,18%,-1%,-4%,.
COc1ccccc1N1C(=O)CC(Sc2n[nH]c(-c3cccc(C)c3)n2)C1=O (centres undefined),16µM*,-6%,15%,-11%
COc1cccc(Nc2nc3ccccc3c(=O)[nH]2)c1,10µM*,2%,-5%,-7%
CCc1nc2ccc(C(=O)Nc3ccc(OC)c(OC)c3)cn2c1N(C)Cc1ccc(N(C)C)cc1,.,.,32µM*,.
O=c1c2ccccc2nc(COc2ccccc2)n1/N=C/c1ccc(O)c(O)c1,3.5µM*,9%,35%,-30%
